This passage reports Potency results from PubChem BioAssay (NCATS).

Assay [1] deals with HeLa. Briefly: Primary qHTS to identify gynecologic anti-cancer compounds using libraries of approved drugs and bioactive compounds (AID 1345084). Further: nearly all actives have a fitted effect of over 55% in size. Further: potency means the concentration at half of the fitted maximal effect. The settings on record: Gynecologic cancer cell panel viability, ATPlite luminescence, 48 h; series mostly up to 57.5 µM. A digest of the protocol: (§1)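 Cells, 1,000 per well, plated 16 h, then exposed 48 h at 37 C to compounds. Viability by ATPlite luminescence after 15 min at room temperature.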
(In general: In qHTS, concentration-response curves come from the screen itself.)

Assay [2] relates to Hek293T. Described as above. The settings on record: Gynecologic cancer cell panel viability, ATPlite luminescence, 48 h, control line for the selectivity index; series mostly up to 57.5 µM. A digest of the protocol: as §1
For orientation: Cellular ATP, detected with luciferase, serves as a proxy for viable cell number.

Assay [3] concerns JEG-3. Described as above. The settings on record: Gynecologic cancer cell panel viability, ATPlite luminescence, 48 h; series mostly up to 57.5 µM. Put shortly: as §1
The test system of assay [4] is OV90. The assay is described as above. The settings on record: Gynecologic cancer cell panel viability, ATPlite luminescence, 48 h; series mostly up to 57.5 µM. A digest of the protocol: as §1
Assay [5] concerns PA-1. The assay is described as above. The settings on record: Gynecologic cancer cell panel viability, ATPlite luminescence, 48 h; series mostly up to 57.5 µM. A digest of the protocol: as §1
In assay [6] the test system is SKOV3. The assay is described as above. Conditions: Gynecologic cancer cell panel viability, ATPlite luminescence, 48 h; series mostly up to 57.5 µM. A digest of the protocol:
as §1

For assay [7], the system named is Tov-21-G. Described as above. The settings on record: Gynecologic cancer cell panel viability, ATPlite luminescence, 48 h; series mostly up to 57.5 µM. Put shortly:
as §1

Assay [8] relates to Tov112D. Described as above. Conditions: Gynecologic cancer cell panel viability, ATPlite luminescence, 48 h; series mostly up to 57.5 µM. A digest of the protocol:
as §1

Assay [9] can be described thus: Drug repurposing screens with cells derived from glioblastoma tumor samples (AID 1345199). Further: nearly all actives have a fitted effect of over 40% in size. The settings on record: GBM patient neurospheres viability, ATP luminescence, 48 h; Potency: tumour line A unless noted; series mostly up to 45.9 µM. A digest of the protocol: (§2)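 Primary testing used CD133+ neurospheres from four GBM patients, seven concentrations, 48 h exposure and ATP-based viability; confirmation added three slower-growing patient lines.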

Assay [10] has as its system astro. The description is as above. The settings on record: viability, ATP luminescence, 48 h; series mostly up to 45.9 µM. Put shortly: as §2

Results filed as inconclusive are left out. Calls of active or inactive are those of the source. The call rests on the fitted dose curve; in most records, active means well fitted curve in the direction sought with a large enough effect; inconclusive means small, poorly fitted or top-dose-only effect, or another doubt; inactive means no such curve, though single readings can be large; an effect the other way counts as inactive or inconclusive.

For the molecule `O=C(O)COc1ccccc1`, the Potency result in assay [1], in [2], in [3], in assay [4], in assay [5] and in assay [6] was “inactive” each time. Further, the Potency entry in [7], in [8] and in assay [9] was “inactive” each time.
For the molecule `CCOC(=O)Nc1ccc(NCc2ccc(F)cc2)cc1N`, the Potency result in assay [1], in assay [2], in assay [3], in assay [4], in assay [5] and in assay [6] was “inactive” each time. Further, the Potency result in assay [7] and in assay [8] was “inactive” in each case.
In the case of `COC(C)(C)CCCC(C)C/C=C/C(C)=C/C(=O)OC(C)C` (stereo not given), the Potency result in assay [1], in assay [2], in assay [3], in assay [4], in assay [5] and in assay [6] was “inactive” each time. The Potency result in [7] and in [8] was “inactive” throughout.
With `O=S(=O)(O)C(F)(F)C(F)(F)C(F)(F)C(F)(F)C(F)(F)C(F)(F)C(F)(F)C(F)(F)F`, the Potency entry in assay [1], in assay [2], in assay [3], in [4], in [5] and in assay [6] was “inactive” in each case. Further, the Potency entry in [7], in assay [8] and in assay [9] was “inactive” throughout.
Turning to `O=C(Oc1ccc([N+](=O)[O-])cc1)N1CCN(Cc2cccc(Oc3ccccc3)c2)CC1`, the Potency result in [1], in [2], in [3], in assay [4], in assay [5] and in assay [6] was “inactive” throughout. Moreover, the Potency result in assay [7] and in [8] was “inactive” each time.
`O=C(Oc1ccc([N+](=O)[O-])cc1)N1CCC(C(O)(c2ccc3c(c2)OCO3)c2ccc3c(c2)OCO3)CC1`: the Potency entry in assay [1], in assay [2], in assay [3], in [4], in assay [5] and in [6] was “inactive” in each case. Also, the Potency result in assay [7] and in assay [8] was “inactive” throughout.
Take `CCN1CCN(C(=O)Cc2ccc(Nc3ncc(F)c(Nc4ccc(C(=O)Nc5ccccc5Cl)cc4)n3)cc2)CC1`: the Potency was 8.91 µM (active) in assay [1]; 25.1 µM (active) in [2]; 25.1 µM (active) in assay [5]; 15.8 µM (active) in assay [6]; 28.2 µM (active) in [7]; 2.51 µM (active) in assay [8]. Further, the Potency result in [3] and in [4] was “inactive” in each case.
As to `CN1CCN(c2ccc([N+](=O)[O-])c3no[n+]([O-])c23)CC1`, the Potency entry in [1], in assay [2], in [3], in [4], in assay [5] and in assay [6] was “inactive” in each case. For the same molecule, the Potency result in [7] and in assay [8] was “inactive” each time.
As to `O=C(N[C@H]1CN2CCC1CC2)c1ccc(Cl)cc1`, the Potency entry in [1], in assay [2], in [3], in assay [4], in [5] and in [6] was “inactive” throughout. The Potency entry in assay [7] and in assay [8] was “inactive” throughout.
As to `O=C(O)COc1nc(Cl)c(Cl)cc1Cl`, the Potency result in assay [1], in assay [2], in [3], in [4], in assay [5] and in [6] was “inactive” in each case. Moreover, the Potency result in assay [7], in [8] and in assay [9] was “inactive” throughout.
For `Cc1ccc(Cl)c(O)c1`, the Potency result in assay [1], in assay [2], in assay [3], in [4], in [5] and in assay [6] was “inactive” each time. Moreover, the Potency result in assay [7], in [8], in assay [9] and in assay [10] was “inactive” throughout.
For the molecule `O=C(NCC1CCOCC1)c1cnc(Nc2ccc(Cl)cc2Cl)nc1C(F)(F)F`, the Potency entry in assay [1], in assay [2], in assay [3], in assay [4], in assay [5] and in assay [6] was “inactive” throughout. Also, the Potency entry in [7] and in assay [8] was “inactive” in each case.
Consider `Cc1c(C(=O)Nc2cccc(C(F)(F)F)c2)cc(-c2ccccc2)n1CCCN1CCOCC1`, for which the Potency entry in [1], in assay [2], in assay [3], in [4], in assay [5] and in [6] was “inactive” each time. Moreover, the Potency result in assay [7] and in [8] was “inactive” throughout.
For `CC(C)NCC(O)c1ccc([N+](=O)[O-])cc1` (stereo not given), the Potency entry in [1], in [2], in assay [3], in assay [4], in [5] and in assay [6] was “inactive” in each case. In addition, the Potency entry in [7], in assay [8], in assay [9] and in assay [10] was “inactive” in each case.
Take `S=C(NC1CCCCC1)N1CCC(c2cnc[nH]2)CC1`: the Potency entry in assay [1], in assay [2], in assay [3], in assay [4], in assay [5] and in [6] was “inactive” each time. Also, the Potency result in assay [7] and in assay [8] was “inactive” in each case.
For `COc1nn(CSP(=S)(OC)OC)c(=O)s1`, the Potency entry in [1], in assay [2], in assay [3] and in [4] was “inactive” in each case.
`Oc1ccc2c3c1O[C@H]1[C@@H](O)C=C[C@H]4[C@@H](C2)NCC[C@@]341`: the Potency result in assay [1], in [2], in assay [3], in [4], in assay [5] and in assay [6] was “inactive” in each case. For the same molecule, the Potency entry in assay [7], in [8] and in [9] was “inactive” each time.
On to `CC(=O)NCCc1c[nH]c2ccccc12`, for which the Potency result in assay [1], in assay [2], in assay [3], in assay [4], in [5] and in [6] was “inactive” in each case. Besides, the Potency result in [7] and in [8] was “inactive” throughout.
For the molecule `CC(=O)[O][Hg][c]1ccccc1`, the Potency is 14.1 µM (active) in assay [1]; 7.08 µM (active) in [2]; 5.01 µM (active) in assay [3]; 12.6 µM (active) in [4]; 3.16 µM (active) in assay [5]; 3.55 µM (active) in assay [6]. Also, the Potency in assay [7] is 2.51 µM (active); in [8], 5.01 µM (active).
For `COC1=C[C@@H]2[C@@H]3Cc4ccc(OC)c(O)c4[C@]2(CCN3C)CC1=O`, the Potency entry in [1], in assay [2], in [3], in assay [4], in assay [5] and in assay [6] was “inactive” each time. The Potency result in assay [7] and in [8] was “inactive” in each case.
For `CCc1c(C(=O)C(N)=O)c2c(OCC(=O)O)cccc2n1Cc1ccccc1`, the Potency entry in [1], in [2], in assay [3], in assay [4], in assay [5] and in assay [6] was “inactive” each time. Also, the Potency result in [7] and in [8] was “inactive” in each case.
Consider `CC1=C(C(=O)O)N2C(=O)[C@@H](N)[C@H]2SC1`, for which the Potency entry in [1], in [2], in assay [3], in [4], in assay [5] and in [6] was “inactive” in each case. For the same molecule, the Potency result in [7] and in assay [8] was “inactive” each time.
